# Sampled rows, rich in hits. Any-hit rate of the full collection: about 2.6%.
# PAFAH1B2 inh – PAFAH1B2 enzyme inhibitors, primary screen, biochemical, fluorescence polarization, human. recombinant PAFAH1B2, FP-rhodamine activity probe. AID 492953, 2010. 340,000 compounds, 1.2% hits. Platelet-activating factor acetylhydrolase IB subunit alpha2 (Homo sapiens), P68402. inhibition, % at 3.39 µM;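 active = inhibition above the mean of all tested compounds plus 3 SD, cut at about 24% in these data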;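 note: 0% = enzyme with DMSO and 100% = wells lacking PAFAH1B2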
# Target sequence (P68402 whole entry, looked up): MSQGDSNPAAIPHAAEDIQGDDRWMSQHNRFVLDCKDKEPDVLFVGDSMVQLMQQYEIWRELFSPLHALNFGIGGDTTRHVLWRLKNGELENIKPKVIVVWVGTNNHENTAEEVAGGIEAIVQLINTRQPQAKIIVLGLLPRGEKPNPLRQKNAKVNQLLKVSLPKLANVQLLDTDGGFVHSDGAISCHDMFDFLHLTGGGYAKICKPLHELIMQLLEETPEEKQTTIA
# PAFAH1B3 FP inh – PAFAH1B3 enzyme inhibitors, primary screen, biochemical, fluorescence polarization, human; inhibition, % at 3.39 µM; recombinant PAFAH1B3, FP-rhodamine probe; 340,000 compounds, 0.28% hits; Platelet-activating factor acetylhydrolase IB subunit alpha1 (Homo sapiens), Q15102;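 active = inhibition above the screen-wide average of all tested compounds plus 3 SD, cut at about 25% in these data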;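 note: 0% = enzyme with DMSO only and 100% = wells lacking PAFAH1B3 protein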
# pPAFAH inh – pPAFAH enzyme inhibitors, primary screen, biochemical, fluorescence polarization, human. Platelet-activating factor acetylhydrolase (Homo sapiens), Q13093. recombinant pPAFAH, FP-rhodamine probe fluorescence polarization. inhibition, % at 3.39 µM. 330,000 compounds, 1.5% hits;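 active = inhibition above the mean inhibition across the screen plus 3 SD, cut at about 25% in these data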;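 note: inhibitors block binding of the rhodamine activity-based probe so polarization drops; 0% = enzyme with DMSO and 100% = wells lacking pPAFAH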
# PKA-R1A act – activators of PKA-R1A holoenzyme, primary screen, biochemical, fluorescence polarization, Cy5-IP20, bovine R1A, mouse PKAc | cAMP-dependent protein kinase type I-alpha regulatory subunit (Bos taurus) + … | PKA-R1A dissociation; scaled: DMSO 0%, 113 µM cGMP 100% | activation, % at 11.4 µM | 340,000 compounds, 0.083% hits;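 active = percent activation above the mean of all tested compounds plus 3 SD, cut at about 19% in these data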;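 note: higher means more PKAc released from R1A so a rise in polarization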
# PKA-R2B activ – activators of PKA-R2B holoenzyme, primary screen, biochemical, fluorescence polarization, Cy5-IP20, human. cAMP-dependent protein kinase catalytic subunit beta (Homo sapiens) + cAMP-dependent …. PKA-R2B holoenzyme dissociation; R2B truncated from residue 108, S112A mutant; 0% DMSO only, 100% 113 µM cGMP. activation, % at 11.4 µM. 340,000 compounds, 0.079% hits;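 active = activation above a cutoff set at the mean over all compounds plus 3 SD, cut at about 18% in these data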;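 note: higher means more holoenzyme dissociation and a rise in polarization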
# PAFAH2 inh – PAFAH2 enzyme inhibitors, primary screen, biochemical, fluorescence polarization, human; Platelet-activating factor acetylhydrolase 2, cytoplasmic (Homo sapiens), Q99487; recombinant PAFAH2, FP-rhodamine activity probe; inhibition, % at 3.39 µM; 340,000 compounds, 0.99% hits;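 active = inhibition above the mean over all tested compounds plus 3 SD, cut at about 30% in these data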;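 note: inhibitors block probe labeling of enzyme so polarization drops; 0% = enzyme with DMSO and 100% = wells lacking PAFAH2 protein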
# The depositor's hits bear a star; · = not tested or not shown.
SMILES,PAFAH1B2 inh,PAFAH1B3 FP inh,pPAFAH inh,PKA-R1A act,PKA-R2B activ,PAFAH2 inh
Cc1cc(N2CCOCC2)nc2ccc(NC(=O)CCC(=O)N3CCN(c4cccc(C(F)(F)F)c4)CC3)cc12,5,3,5,2,-2,1
C=CCn1c(SC)nccc1=O,5,8,·,2,-4,4
Cc1cc(C)cc(CSc2ccc(S(=O)(=O)N3CCCC3)cn2)c1,1,10,5,18,7,-3
Cc1ccc(S(=O)(=O)Nc2ccc(NC(=O)c3ccc(F)cc3)cc2)cc1,4,6,30*,-17,-9,1
COc1ccc(NC(=O)N(C)C[C@H]2Oc3c(NC(=O)Nc4ccc(C(F)(F)F)cc4)cccc3C(=O)N([C@H](C)CO)C[C@@H]2C)cc1,36*,7,1,-11,-21,-3
CC(Sc1ccc(S(=O)(=O)N2CCN(C)CC2)cn1)C(=O)NC1(C#N)CCCCC1 (stereo not drawn),31*,3,·,6,1,6
Cc1c(Cc2ccccc2)c(=O)oc2c(C)c(OCC(=O)N[C@@H](Cc3ccccc3)C(=O)O)ccc12,9,1,33*,-3,-8,15
COc1cccc(/C=N/NC(=S)NC2CC3CCC2C3)c1OC (stereo not drawn),6,-1,3,-11,3,22
CCOC(=O)c1ccc(NC(C)=O)c([N+](=O)[O-])c1,4,2,4,4,0,3
COc1ccc2c(c1)c1ccc3c(c1n2C)C(=O)C=CC3=O,45*,31*,·,-3,6,36*
COc1ccc(OCCC(=O)OCC(=O)NCc2ccccc2)cc1,0,4,21,-7,0,-1
CC(=O)N(CN1C(=O)c2ccccc2C1=O)c1cccc(C)c1,3,2,6,1,1,-7
O=C(COC(=O)c1ccc(S(=O)(=O)N2CCCCC2)cc1)NCc1ccc(F)cc1,0,-15,·,-3,-4,1
CC1CC(NS(=O)(=O)c2cccs2)CC(C)(C)C1 (stereo not drawn),29*,15,-3,0,5,8
COc1cc(/C=N/NC(=O)c2nnn(-c3nonc3N)c2C)ccc1OCc1ccc(Cl)cc1,·,·,·,-2,-5,·
COc1ccccc1S(=O)(=O)NCc1ccc(C(=O)NC(C)c2ccccn2)cc1 (stereo not drawn),1,7,-2,-8,0,4
Cc1cccc(N=Cc2cc3c(cc2[N+](=O)[O-])OCO3)c1,4,14,28*,-3,-11,5
O=C(COc1ccccc1Cc1ccccc1)Nc1cccc(S(=O)(=O)N2CCOCC2)c1,-2,-7,5,-8,-6,-9
O=C(NNC(=O)c1cc2ccccc2cc1O)Nc1ccc(F)cc1F,6,29*,26*,-2,-7,-8
O=C1CCC/C=C\C[C@@H](CC(=O)N(CCO)Cc2ccccc2)C(=O)N2CCC[C@H]2CO1,2,13,4,12,1,10
O=C(N/N=C/C1C(c2ccccc2)C1(Cl)Cl)c1cccc(Cl)c1 (stereo not drawn),29*,2,2,-16,-10,-8
CN(C)C(=O)CCc1ccc2c3c([nH]c2c1)[C@]1(C)[C@@H](C(=O)N2CCOCC2)C[C@H](CC(=O)NCC24CC5CC(CC(C5)C2)C4)C(=O)N1CC3,3,3,14,5,7,2
Cc1ccc(-c2nn(-c3ccccc3)cc2CC(=S)N2CCOCC2)cc1,3,2,3,-7,-1,5
O=c1c2cc(NC(=S)NC3CCCCC3)ccc2nc2n1CCCCC2,28*,2,-3,-1,-1,6
CC1CCCCC1NC(=O)COC(=O)C12CC3CC(CC(Cl)(C3)C1)C2 (stereo not drawn),35*,8,7,0,2,62*
